PI5P4K alpha inh: qHTS for Inhibitors of phosphatidylinositol 5-phosphate 4-kinase (PI5P4K). 1.2% of 330,000 active. PI5P4Kalpha enzyme, ADP-Glo luminescence, 60 min; hits give low values. max response, %. Phosphatidylinositol 5-phosphate 4-kinase type-2 alpha (Homo sapiens), P48426. AID 652105, 2013; active = max response of -50% or lower; inconclusive = between -30% and -50%; inactive = -30% or higher; note: value at the top dose of about 77 µM; % is set by controls: 0 for no effect and ±100 for the full control effect
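Single end-point luminescence (ADP-Glo) quantified ADP from PI5P4Kalpha turnover; ATP 5 microM final, 1 h at RT, 0.1% CHAPS and 0.28 mM EGTA in HEPES pH 7.4.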
BAZ2B inh: qHTS Assay for Inhibitors of BAZ2B; Bromodomain adjacent to zinc finger domain protein 2B (Homo sapiens), Q9UIF8; AlphaScreen BAZ2B-H3K14Ac peptide displacement; Potency, µM (top dose mostly 114 µM), for inactives: top-dose activity change, negative = inhibition, usual class: inhibitors; 4.4% of 360,000 active; note: potency is the fitted concentration of half-maximal effect; % is set by controls: 0 for no effect and ±100 for the full control effect; nearly all actives have a fitted effect of over 60% in size
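AlphaScreen displacement of biotin-H3(5-23)K14Ac peptide (50 nM final) from BAZ2B (50 nM final) in PBS pH 7.4, 0.01% Tween-20; complex preformed 30 min RT, then compounds (top 110 uM) 30 min RT, beads 20 min dark.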
G9a inh: qHTS Assay for Inhibitors of Histone Lysine Methyltransferase G9a | Histone-lysine N-methyltransferase EHMT2 (Homo sapiens), Q96KQ7 | G9a H3K9 monomethylation, AlphaScreen, 2 h | Potency, µM (highest dose often 102 µM), inactives show top-dose activity, negative = inhibition, most hits filed as inhibitors | 8.8% of 350,000 active; note: potency is the fitted concentration of half-maximal effect; % is set by controls: 0 for no effect and ±100 for the full control effect; nearly all actives have a fitted effect of over 75% in size
Target sequence (Q96KQ7 913-1193 limits assumed): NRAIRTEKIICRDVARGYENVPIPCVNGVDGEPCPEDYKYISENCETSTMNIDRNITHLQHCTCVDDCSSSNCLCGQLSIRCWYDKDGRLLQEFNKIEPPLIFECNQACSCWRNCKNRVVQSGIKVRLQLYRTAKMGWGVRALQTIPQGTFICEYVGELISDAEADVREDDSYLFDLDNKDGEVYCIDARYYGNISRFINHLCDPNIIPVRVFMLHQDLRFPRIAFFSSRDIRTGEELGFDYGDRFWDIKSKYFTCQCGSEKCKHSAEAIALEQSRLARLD
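Methyltransferase reactions run at room temperature for 2 h (20 nM enzyme, 500 nM biotin-H3K9 peptide, 20 uM SAM) after a 15 min compound preincubation; product detected by AlphaScreen beads and anti-H3K9me1 antibody.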
JMJD2A Tudor: qHTS Assay for Inhibitors of JMJD2A-Tudor Domain. Lysine-specific demethylase 4A (Homo sapiens), O75164. AlphaScreen JMJD2A-Tudor / H3K4me3 peptide binding. Potency, µM (highest dose often 114 µM), for inactives: at the top dose activity change, negative = inhibition, most hits filed as inhibitors. 4.4% of 390,000 active. AID 504339, 2011; note: potency is the fitted concentration of half-maximal effect; % is set by controls: 0 for no effect and ±100 for the full control effect; nearly all actives have a fitted effect of over 50% in size
L3MBTL1 block: qHTS Assay for the Inhibitors of L3MBTL1. AlphaScreen L3MBTL1–H3K9me1 peptide binding. 0.66% of 230,000 active. Lethal(3)malignant brain tumor-like protein 1 (Homo sapiens), Q9Y468. Potency, µM (highest dose often 57.1 µM), for inactives: top-dose activity, negative = inhibition, usual class: inhibitors. AID 485360, 2010; note: potency is the fitted concentration of half-maximal effect; % is set by controls: 0 for no effect and ±100 for the full control effect; nearly all actives have a fitted effect of over 60% in size
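L3MBTL1 50 nM + b-AHA-H3(1-15)K9me1 75 nM, 30 min RT; compound added, 30 min RT; streptavidin donor/Ni-chelate acceptor beads 10 ug/mL each final, 30 min RT dark; AlphaScreen read.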
HP1b chromo inh: HTS for Inhibitors of HP1-beta Chromodomain Interactions with Methylated Histone Tails; Potency, µM (titrated, usually from 114 µM), without a hit: at the highest dose activity change, negative = inhibition, usual class: inhibitors; AlphaScreen HP1-beta / biotin-H3K9me3 peptide binding; 0.56% of 390,000 active; Chromobox protein homolog 1 (Homo sapiens), P83916; note: potency is the fitted concentration of half-maximal effect; nearly all actives have a fitted effect of over 70% in size
Target sequence (P83916 whole entry, looked up): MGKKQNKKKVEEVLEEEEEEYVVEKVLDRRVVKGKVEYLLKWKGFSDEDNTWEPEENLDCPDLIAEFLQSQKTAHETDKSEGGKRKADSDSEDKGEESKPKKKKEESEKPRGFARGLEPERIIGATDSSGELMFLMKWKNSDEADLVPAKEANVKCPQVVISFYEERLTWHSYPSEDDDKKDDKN
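HP1-beta protein (50 nM final) preincubated 30 min at room temperature with biotinylated H3(1-18)K9me3 peptide (50 nM) in PBS pH 7.4, 0.01% Tween-20, then compound added for 30 min. AlphaScreen streptavidin donor/nickel chelate acceptor beads (10 ug/mL final), 30 min dark, luminescence read.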
The depositor's hits bear a star; ? = inconclusive; · = no result given; [ ] = remark or other dose. Shown are actives, neighbours in structure and some others; about 11% of the full set was active somewhere. Unless noted, calls come from the whole dose curve; as a rule, active = well fitted inhibition curve with a large enough effect; inconclusive = small, poorly fitted or top-dose-only effect; inactive = no such curve, though single readings can be large or run the other way.

SMILES | PI5P4K alpha inh | BAZ2B inh | G9a inh | JMJD2A Tudor | L3MBTL1 block | HP1b chromo inh
CCCC(c1nnnn1Cc1ccc(OC)cc1)N1CCC(C(N)=O)CC1 (stereo not drawn) | 6 | ? | 71µM* | -18% | -4% | 28%
Cc1ccc(S(=O)(=O)N2CCN(C(=O)c3ccc(N4CCCCC4)c([N+](=O)[O-])c3)CC2)cc1 | -1 | ? | 32µM* | ? | · | -20%
Cc1ccc(C)c(-c2cc(C(=O)Nc3cccnc3)c3ccccc3n2)c1 | -2 | -24% | ? | -23% | · | 6%
C#Cc1ccc([C@H]2C=C(C(=O)O)O[C@@H](OCCCCO)C2)cc1 | -17 | · | · | -15% | · | 43%
Cc1ccc(Cl)cc1N1CCN(C(=O)c2ccc(NC(=O)c3nsc4ccccc34)cc2)CC1 | · | 0% | -1%[59 µM] | -17% | · | 15%[57 µM]
COc1ccc(-n2ccn(CC(=O)NCCc3ccccc3)c(=O)c2=O)cc1OC | · | ? | 4%[59 µM] | -10% | · | 19%
O=C(Nc1cc(F)ccc1F)c1cc2nc(-c3ccco3)cc(C(F)(F)Cl)n2n1 | · | -4% | ? | -14% | · | 24%
COc1ccc(C(CCN2CCCC(C)C2)c2c(OC)cc(OC)c3c(-c4ccccc4)cc(=O)oc23)cc1 (stereo not drawn) | -2 | -37% | 14%[12.7 µM] | ? | · | 7%
O=C(NCc1ccncc1)c1ccccc1Nc1ccc(SC(F)F)cc1 | 12 | -33% | 45µM* | -31% | · | 14%
CC1(C)CC(=O)C2=C(C1)Nc1ccccc1S2 | -8 | ? | 40µM* | -23% | -12% | -24%
CCCCN(CC)C(=O)Nc1ccc2c(c1)N(C)C(=O)c1ccccc1S2 | · | ? | -37%[59 µM] | ? | · | -15%
O=C1COc2cc(S(=O)(=O)CCC(=O)NC3CCCCC3)c(Cl)cc2N1 | · | 5% | -3%[59 µM] | 5% | · | 50%
CCc1ccc(CN2CCSCC2)cc1 | -8 | ? | · | 2.2µM* | 4% | ?
Clc1cc(Br)ccc1OCCOCCN1CCOCC1 | -4 | ? | ? | 7.1µM* | 2% | -22%
COc1cc2c(cc1OC)CN(CC(=O)Nc1ccc(F)cc1)C(C(=O)O)C2 (stereo not drawn) | 2 | 79µM* | ? | -30% | · | 33%
CCCn1c(SCC(=O)c2cc(C)c(C)cc2C)n[nH]c1=O | 0 | 3% | 11µM* | -5% | · | 35%
Oc1ccc(C(c2nnnn2C2CCCCC2)N2CCOCC2)cc1 (stereo not drawn) | -7 | ? | 22µM* | -21% | 0% | 23%
Nc1cccc2nc3ccccc3cc12 | 0 | 7% | -20%[59 µM] | 0% | · | 26%
COc1ncc2nc(CCc3ccccc3)c(=O)n(C3CC3)c2n1 | · | · | 5%[12.7 µM] | · | · | ·
COc1ccc(Nc2nc(NCc3ccco3)nc(N/N=C/c3ccccc3F)n2)cc1 | -18 | ? | 10%[59 µM] | 50µM* | -11% | ?
O=C(Nc1ccc(N2CCOCC2)cc1)C1(c2ccc(Cl)cc2)CCC1 | 4 | ? | 45µM* | -33% | -5% | -6%
CC1CCCN(S(=O)(=O)c2ccc(NC(=O)Cc3ccc(S(=O)(=O)N4CCOCC4)s3)cc2)C1 (stereo not drawn) | 5 | 7% | 4µM* | -21% | -4% | -5%
O=C(Cc1ccccn1)Nc1ccccc1 | 0 | ? | 40µM* | -27% | 9% | 52%
CCCCN1CCc2[nH]c(=S)[nH]c(=O)c2C1 | 0 | 16% | 35µM* | 25µM* | 41% | -12%
COc1ccc(-n2c(=O)c3c4c(sc3n(Cc3ccc(F)cc3)c2=O)CN(C(C)=O)CC4)c(OC)c1 | · | -27% | -26%[59 µM] | -16% | · | 18%
SMILES | PI5P4K alpha inh | BAZ2B inh | G9a inh | JMJD2A Tudor | L3MBTL1 block | HP1b chromo inh
COc1cccc(C2=Nn3c(nnc3-c3cc(OC)cc(OC)c3)SC2)c1 | · | · | · | -19% | · | ·
COc1ccc(OC)c(CNC(=O)c2cc(=O)[nH]c3ccc(S(=O)(=O)N4CCCCC4C)cc23)c1 (stereo not drawn) | · | -18% | 1%[59 µM] | ? | · | 10%
COc1ccc(-c2nnc3ccc(SCC(=O)N4CCCC4)nn23)cc1 | -3 | 9% | 50µM* | -9% | 2% | 43%
O=C(COc1ccccc1)Nc1nn[nH]n1 | -3 | 79µM* | ? | 79µM* | · | 33%
Cc1ccc(NC(=O)c2cc(-c3ccc(C)o3)nc3ccccc23)cc1 | · | -4% | 10µM* | 79µM* | -7% | -15%
COc1ccccc1-c1cncc(NC(C)=O)n1 | 10 | · | · | · | · | ·
Cc1cc(C)c(NC(=O)Cn2nc(-c3ccncc3)ccc2=O)c(C)c1 | · | 1% | 3%[59 µM] | -7% | · | 24%[57 µM]
COc1ccc(C(=O)N(c2ccc(C)cc2)S(=O)(=O)c2ccc(C)cc2)cc1 | · | 0% | -1%[59 µM] | -23% | · | 18%
CCc1cc(=O)oc2c(C)c3c(cc12)CN(CCc1ccccc1)CO3 | · | -16% | -4%[59 µM] | 3% | · | 49%
COc1ccc(-c2ccc(C3C4C=CCCC4(C)C(=O)N3Cc3ccccc3)c(F)c2)cc1 (stereo not drawn) | · | · | · | -28% | · | 33%
COc1ccc(NC(=S)N(CCc2c(C)[nH]c3ccc(C)cc23)Cc2cccs2)cc1 | 3 | ? | 50µM* | ? | -24% | 11%
COc1cccc(N2C(=O)CSC23C(=O)N(CC(=O)NCc2ccc(C)cc2)c2ccccc23)c1 (stereo not drawn) | · | -1%[57.1 µM] | -6%[59 µM] | -19% | · | 8%
COc1ccc(NC(=O)c2sc3nc(C)c(C(=O)Nc4ccc(C)cc4C)c(-c4cccs4)c3c2N)cc1 | · | -1% | -42%[59 µM] | -7% | · | 21%
Cc1nc2ccc(S(=O)(=O)CCC(=O)Nc3ccc(Cl)cc3)cc2s1 | · | -4% | -3%[59 µM] | 2% | · | 32%
O=C1NC(=O)/C(=C/c2ccccc2OCc2ccccc2)S1 | -13 | -33% | 40µM* | -23% | -4% | 9%
CCOC(=O)C1CCN(S(=O)(=O)c2ccc3[nH]c4c(c3c2)CCCC4)CC1 | -1 | ? | ? | 22µM* | · | ?
CC(=O)Nc1ccc([C@H]2[C@H](C)CC[C@H]3C(=O)N4[C@@H](CC[C@@H](C)[C@@H]4c4ccc(NC(C)=O)cc4)C(=O)N32)cc1 | · | 56µM* | ? | · | 1% | ·
Oc1ccc(Nc2nc(-c3ccc(O)cc3)cs2)cc1 | · | 28µM* | ? | ? | -15% | ?
CC(C(=O)Nc1ccc(F)c(Cl)c1)N1Cc2ccccc2C1=O (stereo not drawn) | · | 1% | 6%[59 µM] | 1% | · | 20%

High-throughput results deposited in PubChem by National Center for Advancing Translational Sciences (NCATS).
